Laboratory results from the supplement of paper PMC9023506.
Counter-ions that a name gives are not always drawn.

These compounds were tested on Danio rerio larvae (5 dpf) (assay: optomotor response to fast red moving lines, difference vs DMSO (percentage points (treated minus DMSO)); higher = more of the behaviour than the DMSO vehicle control). Settings: 10 µM; exposure time: 3 h pre-incubation + 3 h imaging.
Procedure: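 5-dpf wild-type zebrafish larvae were imaged in 96-well plates. They were treated with 190 Tocris FDA-approved drugs at 10 µM (1 µl/ml DMSO) for 3 h before and 3 h during imaging at 28.5 °C, 48 larvae per drug. Automated image analysis gave % time moving and optomotor responses. Values are drug group mean minus DMSO vehicle mean (n=844), in percentage points, for 10 behaviours.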
With `O=c1[nH]c2ccccc2n1C1CCN(CCCC(c2ccc(F)cc2)c2ccc(F)cc2)CC1` [Pimozide] the optomotor response was -34.3.
For `N[C@@H]1C[C@H]1c1ccccc1` [Tranylcypromine hydrochloride], the optomotor response was 11.9.
With `CC(O)(CS(=O)(=O)c1ccc(F)cc1)C(=O)Nc1ccc(C#N)c(C(F)(F)F)c1` (stereo unspecified) [Bicalutamide] the optomotor response was -2.63.
With `COc1ccc(C(CN(C)C)C2(O)CCCCC2)cc1` (stereo unspecified) [Venlafaxine hydrochloride] the optomotor response was 7.81.
In the case of `CC(C)C[C@H]1C(=O)N2CCC[C@H]2[C@]2(O)O[C@](NC(=O)[C@@H]3C=C4c5cccc6[nH]c(Br)c(c56)C[C@H]4N(C)C3)(C(C)C)C(=O)N12` [Bromocriptine mesylate], the optomotor response was -41.6.
Work on `C=CCN1C[C@H](C(=O)N(CCCN(C)C)C(=O)NCC)C[C@@H]2c3cccc4[nH]cc(c34)C[C@H]21` [Cabergoline] yielded an optomotor response of -23.2.
In the case of `CN1C[C@H](C(=O)N[C@]2(C)O[C@@]3(O)[C@@H]4CCCN4C(=O)[C@H](Cc4ccccc4)N3C2=O)C[C@@H]2c3cccc4[nH]cc(c34)C[C@H]21` [Dihydroergotamine mesylate], the optomotor response was 2.2.
Compound `COc1cc2c(cc1OC)C1CC(=O)C(CC(C)C)CN1CC2` (stereo unspecified) [Tetrabenazine] has an optomotor response of -22.5.
Compound `CCN(C)C(=O)Oc1cccc([C@H](C)N(C)C)c1` [Rivastigmine tartrate] has an optomotor response of -8.58.
Work on `CC[C@@H](C(N)=O)N1CCCC1=O` [Levetiracetam] yielded an optomotor response of -4.73.
`C=C1C[C@@H]2[C@H](CC[C@]3(C)C(=O)CC[C@@H]23)[C@@]2(C)C=CC(=O)C=C12` [Exemestane] gave an optomotor response of 5.64.
